Data as given in ChEMBL document CHEMBL4513135, “CO-ADD screening of IQOG CSIS (Spain) compounds”.
Values joined by “and” are separate entries in the source; they are usually repeats but may differ in a detail not shown here. Equal entries are not always repeated. Measured potencies and affinities stand elsewhere.

Tests used:
Staphylococcus aureus = conditions: Concentration 32 ug.mL-1, ASSAY_TEST Inhibition of Bacterial Growth, detection method Absorption (OD600), MEDIA CAMHB, plate type 384well, NBS, CORNING #3640, time 18 hr
Escherichia coli = conditions: Concentration 32 ug.mL-1, ASSAY_TEST Inhibition of Bacterial Growth, detection method Absorption (OD600), MEDIA CAMHB, plate type 384well, NBS, CORNING #3640, time 18 hr

| Compound | Inhibition (Staphylococcus aureus) | Inhibition (Escherichia coli) | Inhibition (Staphylococcus aureus; 32 ug/mL) | Inhibition (Escherichia coli; 32 ug/mL) |
| --- | --- | --- | --- | --- |
| CCOC(=O)C1=C(C)Nc2nc3c(c(N)c2C1c1cccc(OC)c1)CCCC3 (configuration not stated) | 17.18% | -19.26% |  |  |
| CC(=O)CCc1c[nH]c2ccccc12 | 10.48% | 10.88% |  |  |
| COc1ccc2cc(C3C(C(C)=O)=C(C)Oc4nc5c(c(N)c43)CCCCC5)c(Cl)nc2c1 (configuration not stated) | 26.1% | 15.71% |  |  |
| O=C(O)C(=Cc1ccccc1)NC(=O)c1ccccc1 | 14.72% | 9.37% |  |  |
| CCOc1nc2nc(C)c(C=C3CCN(Cc4ccccc4)CC3)cc2c(-c2ccccc2)c1C#N | 33.88% | -8.83% |  |  |
| O=C(NCc1ccccc1)c1cc2ccccc2[nH]1 | 5.56% | 8.05% |  |  |
| CCOC(=O)C1=C(C)OC(N)=C(C#N)C1c1ccccc1OC (configuration not stated) | 23.12% | -9.51% |  |  |
| N#CC1=C(N)Oc2ccc3ccccc3c2C1 | 5.91% | -5.32% |  |  |
| COc1ccc(-c2cc(-c3cc4c(OC)ccc(OC)c4nc3Cl)cc(=O)[nH]2)cc1 | 22.4% | -10.79% |  |  |
| N#CC1(Br)C(=NBr)Oc2ccc3ccccc3c2C1c1ccccc1 (configuration not stated) | 7.34% | 1.03% |  |  |
| O=C(N[C@H]1CC[C@@H](Br)[C@@H](Br)C1)C(F)(F)F | 24.31% | -25.88% |  |  |
| N#Cc1cc2c(N)c3c(nc2nc1Cl)CCCC3 | 35.71% | -0.19% |  |  |
| CCOC(=O)c1c(C)nc2nc3c(c(N)c2c1-c1ccccc1OC)CCCCC3 | 5.11% | -17.67% |  |  |
| COc1nc(NC(C)=O)c(C#N)c(-c2ccccc2)c1C#N | 21.1% | -7.58% |  |  |
| Cl.OCCCC1CCNCC1 | 22.6% | 13.14% |  |  |
| O=C1OC(c2ccccc2)=NC1=Cc1ccccc1Cl | 16.61% | 12.84% |  |  |
| CCCC(C)NNC(=O)Cc1c[nH]c2ccccc12 (configuration not stated) | 1.02% | -9.25% |  |  |
| O=C(O)n1ccc2ccccc21 | 10.57% | 9.43% |  |  |
| O=C(Cc1c[nH]c2ccccc12)NN=C1CCCCCC1 | 10.21% | 6.07% |  |  |
| C#CCNc1nc(Cl)c(C#N)c(-c2ccccc2)c1C#N | 4.06% | 10.8% |  |  |
| COC1(N)Oc2ccc3ccccc3c2C(c2ccccc2)C1(Br)C#N (configuration not stated) | 16.73% | 20.49% |  |  |
| NC(=O)N/N=C/c1c[nH]c2ccccc12 | 3.48% | 5.19% |  |  |

| Compound | Inhibition (Staphylococcus aureus) | Inhibition (Escherichia coli) | Inhibition (Staphylococcus aureus; 32 ug/mL) | Inhibition (Escherichia coli; 32 ug/mL) |
| --- | --- | --- | --- | --- |
| COC(=O)C(=Cc1ccc(OC)cc1)NC(C)=O | 16.29% | 8.29% |  |  |
| Cc1ccc2nc(Cl)c(/C=N/NCc3ccccc3)cc2c1 | 26.2% | 22.89% |  |  |
| N#CC1=C(N)Oc2c(ccc3ccccc23)C1c1c(Cl)cccc1Cl (configuration not stated) | 8.27% | 6.46% |  |  |
| C=CCNc1nc(N)c(C#N)cc1C#N | 40.4% | -12.52% |  |  |
| COc1ccc(C2c3ccc4ccccc4c3OC(=NBr)C2(Br)C#N)cc1 (configuration not stated) | 25.41% | -8.93% |  |  |
| Cc1ccc(C2c3c(Cl)nnnc3Oc3ccc4ccccc4c32)cc1 (configuration not stated) | 36.97% | 16.16% |  |  |
| O=C1SC(SCc2ccccc2)=NC1=Cc1cccc(OCc2ccccc2)c1 | -1.09% | 7.89% |  |  |
| O=C1SC(SCc2ccccc2)=NC1=Cc1ccccc1 | 6.82% | 1.82% |  |  |
| Cn1ccnc1C1c2ccc3ccccc3c2Oc2nc3c(c(N)c21)CCCCC3 (configuration not stated) | 17.85% | -12.42% |  |  |
| Nc1c2c(nc3ccc([N+](=O)[O-])cc13)CCCC2 | 53.1% | 1.31% |  |  |
| CCOC(=O)c1c(C)nc2nc3c(c(N)c2c1-c1ccc(Cl)cc1)CCCCC3 | 2.05% | -16.85% |  |  |
| CN1C/C(=C\Cl)n2c1c(C#N)c(-c1ccccc1)c(C#N)c2=O | 14.24% | -33.76% |  |  |
| C#CCNC.O=C(O)C(=O)O | 24.36% | 23.06% |  |  |
| OCc1c(-c2ccc(Br)cc2)nc2ccccn12 | 6.46% | 0.77% |  |  |
| O=c1oc2cc(O)ccc2cc1-c1ccccc1 | 10.2% | 2.31% |  |  |
| COc1cc(C=NNC(=O)Cc2c[nH]c3ccccc23)ccc1O | 8.14% | -0.45% |  |  |
| CCOC(=O)/C(C#N)=C\c1ccc(Cl)cc1 | 19.96% | 11.69% |  |  |
| O=C(NN=Cc1c[nH]c2ccccc12)c1cccc2ccccc12 | 15.12% | 10.09% |  |  |
| c1ccc(-c2nc3c4cnn(-c5ccccc5)c4ncn3n2)cc1 | 14.04% | 8.07% |  |  |
| COC(=O)C(=Cc1ccc([N+](=O)[O-])cc1)NC(=O)c1ccccc1 | 7.69% | 6.65% |  |  |
| N#CC1(Br)C(=NBr)Oc2c(ccc3ccccc23)C1c1ccc([N+](=O)[O-])cc1 (configuration not stated) | 36.89% | -19.6% |  |  |
| CC1Cc2c(Cl)nc3nc4c(c(N)c3c2NC1=O)CCCC4 (configuration not stated) | 46.7% | -7.98% |  |  |

| Compound | Inhibition (Staphylococcus aureus) | Inhibition (Escherichia coli) | Inhibition (Staphylococcus aureus; 32 ug/mL) | Inhibition (Escherichia coli; 32 ug/mL) |
| --- | --- | --- | --- | --- |
| O=C1NC(=S)N/C1=C\c1c[nH]c2ccccc12 | 7.26% | 6.43% |  |  |
| COc1ccc2nc(Cl)c(C=O)cc2c1 |  |  | 19.77% and 20.88% | 18.53% and 18.96% |
| CC(=O)N1CC(=O)NC1=S | 18.21% | 15.12% |  |  |
| O=C(N/N=C/c1c[nH]c2ccccc12)c1ccco1 | 13.11% | 12.98% |  |  |
| CNCc1cc2cc(OC)ccc2n1C.Cl | 10.42% | -0.77% |  |  |
| CC(=O)NCCc1ccccc1 | 12.71% | 11.94% |  |  |
| COc1ccc(C2C(C#N)=C(N)Oc3c2ccc2ccccc32)cc1 (configuration not stated) | 21.39% | -6.99% |  |  |
| COc1cc(C2CC2(N)C(=O)O)ccc1O (configuration not stated) | 4.38% | -1.72% |  |  |
| Cc1ccc(C2CC2(N)C(=O)O)cc1.Cl (configuration not stated) | 8.71% | 6.19% |  |  |
| N#Cc1cc2c(N)c3c(nc2nc1Cl)CCN(Cc1ccccc1)C3 | 31.61% | -4.39% |  |  |
| Cc1cnc(NC(=O)OC(C)(C)C)c(Br)c1 | 34.57% | -15.12% |  |  |
| N#Cc1c(Cl)nc(NC2CCN(Cc3ccccc3)CC2)c(C#N)c1-c1ccccc1 | -0.92% | -18.84% |  |  |
| C#CCN(C)c1cc(C)nc(C)n1 | 21.48% | -8.55% |  |  |
| O=C(Cc1ccccc1)N/N=C/c1c[nH]c2ccccc12 | 9.24% | 17.46% |  |  |
| COc1ccc(C2c3c(ccc4ccccc34)OC(=NBr)C2(Br)C#N)cc1 (configuration not stated) | 37.33% | -19.75% |  |  |
| COc1cc(C2c3c(nc4c(c3N)CCCC4)Oc3ccc4ccccc4c32)cc(OC)c1OC (configuration not stated) | 14.84% | 14.05% |  |  |
| N#Cc1cc(C#N)c(NCc2ccccc2)nc1N | 27.12% | -14.28% |  |  |
| N#Cc1cc(C#N)c(Cl)nc1N | 11.29% | 7.53% |  |  |
| CNCc1cc2ccccc2n1C.Cl | 7.33% | 3.85% |  |  |
| Cc1ccc(-c2c(C#N)c(N)nc3c2S(=O)(=O)OC3(C)C)cc1 | 9.98% | 6.38% |  |  |
| Cc1nn(-c2ccccc2)c2ncnc(NCc3ccccc3)c12 | 16.34% | 7.89% |  |  |
| N#CC1=C(N)NC(=O)CC1c1ccccc1 (configuration not stated) | 34.44% | 4.14% |  |  |

| Compound | Inhibition (Staphylococcus aureus) | Inhibition (Escherichia coli) | Inhibition (Staphylococcus aureus; 32 ug/mL) | Inhibition (Escherichia coli; 32 ug/mL) |
| --- | --- | --- | --- | --- |
| Cl.Nc1c2c(nc3c1C(c1ccccc1)c1ccc4ccccc4c1O3)CCCC2 (configuration not stated) | 23.84% | 6.79% |  |  |
| COc1nc(N)c(C#N)cc1C#N | 18.25% | -3.66% |  |  |
| Cc1cnc2ccc(Cl)cn12 | 9.7% | 8.76% |  |  |
| OCc1cc2ccccc2[nH]1 | 39.41% | -0.49% |  |  |
| CCOC(=O)c1c(C)nc(NCC2CCN(Cc3ccccc3)CC2)c(C#N)c1-c1ccccc1 | 24.62% | -10.38% |  |  |
| C#CCN(C)Cc1cc2cc(OCCCCC3CCN(Cc4ccccc4)CC3)ccc2n1C.Cl | 41% | -14.71% |  |  |
| CCOC(=O)c1c(C)[nH]c2ccc(OC)cc12 | -4.64% | 0.02% |  |  |
| COc1ccc(C2c3c(nc4c(c3N)CCCC4)Oc3ccc4ccccc4c32)cc1OC (configuration not stated) | 3.78% | 13.42% |  |  |
| COc1ccc(-c2cc(-c3cc4ccccc4nc3Cl)cc(=O)[nH]2)cc1 | 22.93% | -12.6% |  |  |
| COc1ccc(C2c3c(nc4c(c3N)CCCC4)Oc3ccc4ccccc4c32)cc1 (configuration not stated) | 18.52% | 4.53% |  |  |
| C#CCN(C)c1cc(Cl)nc(N)n1 | 26.35% | -8.33% |  |  |
| N#Cc1c(N)nc(N2CCC(Cc3ccccc3)CC2)c(C#N)c1-c1ccccc1 | 8.01% | -15.68% |  |  |
| CC(=NNC(N)=O)c1c[nH]c2ccccc12 | 2.54% | 16.24% |  |  |
| COc1ccccc1C1C(C#N)=C(N)Oc2c1ccc1ccccc21 (configuration not stated) | 19.36% | -9.01% |  |  |
| Nc1c2c(nc3nc4ccccc4nc13)CCCC2 | 36.81% | -11.07% |  |  |
| N#Cc1cc(C#N)c(N2CCCC2)nc1N | 51.19% | -9.12% |  |  |
| Cc1nc2c(cc1C#N)c(N)nn2C | 30.49% | 0.08% |  |  |
| Cn1ccnc1C1c2ccc3cccnc3c2Oc2nc3c(c(N)c21)CCC3 (configuration not stated) | 14.96% | -15.51% |  |  |
| CC1=C(C(=O)N2[C@@H]3C[C@H]4CCC3(CS2(=O)=O)C4(C)C)C(c2ccccc2)C(C#N)=C(N)O1 (some centres not stated) | -1.02% | 15% |  |  |
| CC1(C)OC(=O)C(=Cc2ccc([N+](=O)[O-])cc2)C(=O)O1 | 28.78% | 10.5% |  |  |
